Screens deposited in PubChem BioAssay by National Center for Advancing Translational Sciences (NCATS).
The full list was thinned out, with hits kept by preference.
Shiga inhibitor – A qHTS for Small Molecule Inhibitors of Shiga Toxin | Vero cells, Shiga toxin protein synthesis inhibition reporter | 290,000 compounds, 9.2% hits | inhibition, % at 38.7 µM | AID 2315, 2010; in the data active means inhibition mostly above about 28%, no sharp cut-off; inactive means mostly below about 43%; further: 0% is about no effect
VACV Venus inh – qHTS for Stage-Specific Inhibitors of Vaccinia Orthopoxvirus: Venus Reporter Primary qHTS. Potency, µM (top dose mostly 36.5 µM), without a hit: at the top dose activity change, negative = inhibition, hits mostly inhibitors. 330,000 compounds, 0.46% hits. Vaccinia virus Venus reporter expression, fluorescence. AID 720580, 2013; calls by dose curve; tested in A549 cells; further: potency means the concentration at half of the fitted maximal effect; on the % scale 0 is the no-effect control and ±100 the full control effect; nearly all actives have a fitted effect of over 30% in size
LASV entry inh – qHTS for Inhibitors of binding or entry into cells for Lassa Virus; Lassa virus pseudotype entry inhibition, cell reporter; Potency, µM (highest dose often 37.9 µM), for inactives: at the top dose activity change, negative = inhibition, usual class: inhibitors; 300,000 compounds, 1.2% hits; calls by dose curve; tested in HEK293 cells; further: potency means the concentration at half of the fitted maximal effect; on the % scale 0 is the no-effect control and ±100 the full control effect; nearly all actives have a fitted effect of over 50% in size
Marburg entry inh – qHTS for inhibitors of binding or entry into cells for Marburg Virus; Potency, µM (series often up to 37.8 µM), for the others: top-dose activity change, negative = inhibition, hits mostly inhibitors; Marburg virus pseudotyped entry inhibition, cell reporter; 300,000 compounds, 1.8% hits; calls by dose curve; tested in HEK293 cells; further: potency means the concentration at half of the fitted maximal effect; on the % scale 0 is the no-effect control and ±100 the full control effect
Vaccinia mCherry – qHTS for Stage-Specific Inhibitors of Vaccinia Orthopoxvirus: mCherry Reporter Primary qHTS; Vaccinia virus mCherry reporter infection, fluorescence; Potency, µM (titrated, usually from 36.5 µM), without a hit: at the highest dose activity change, negative = inhibition, usual class: inhibitors; 310,000 compounds, 0.63% hits; calls by dose curve; tested in A549 cells; further: potency means the concentration at half of the fitted maximal effect; on the % scale 0 is the no-effect control and ±100 the full control effect; nearly all actives have a fitted effect of over 35% in size
CHX counter – Cycloheximide Counterscreen for Small Molecule Inhibitors of Shiga Toxin; AID 2314, 2010; cell reporter, cycloheximide protein synthesis inhibition counterscreen; 300,000 compounds, 12% hits; max response, %; in the data active means max response mostly above about 13%, no sharp cut-off; inactive means mostly below about 14%; further: read at 38.3 µM for the half of the compounds with a filed dose; 0% is about no effect
The depositor's hits bear a star; [ ] = another dose, or the depositor's remark.

For CC(C)(C)c1ccc(-c2noc(CCC(=O)N3CCOCC3)n2)cc1 the results were Shiga inhibitor 38, VACV Venus inh -21%, LASV entry inh inconclusive, Marburg entry inh inconclusive, Vaccinia mCherry inactive and CHX counter 26*.
`NC(=O)c1cc(-c2ccc(F)cc2)cc(-c2ccncc2)c1N` gave LASV entry inh 10%.
For Cc1cn2nc(N)c3ccccc3c2n1 the results were Shiga inhibitor 29, VACV Venus inh -17%, LASV entry inh -7%, Marburg entry inh 2%[46.1 µM], Vaccinia mCherry inactive and CHX counter 19*.
For COc1ccc(OC)c(NC(=O)c2csc(Cl)c2OC)c1 the results were Shiga inhibitor 14 and CHX counter 21*.
O=C(Nc1ccc2nc[nH]c2c1)c1ccco1 was read as Shiga inhibitor 71*, VACV Venus inh -3%, LASV entry inh 17%, Marburg entry inh 17%, Vaccinia mCherry -13% and CHX counter 30*.
Screening O=C(N/N=C/c1ccccn1)c1cc(Br)ccc1O returned Shiga inhibitor 48*, VACV Venus inh -4%, LASV entry inh inconclusive, Marburg entry inh -12%[46.1 µM], Vaccinia mCherry -3% and CHX counter 32*.
Screening Cc1ccc2c(CN3CCOCC3)cc(=O)oc2c1 returned Shiga inhibitor -8 and CHX counter -2.
`Cc1cc2ncc(-c3cccs3)nc2cc1C` gave Shiga inhibitor 101* and CHX counter 51*.
Screening S=C(Nc1ccc(Cl)cc1)Nc1ccc2cn[nH]c2c1 returned Shiga inhibitor 20 and CHX counter 8.
Screening O=C(NC(=S)NCCN1CCOCC1)c1ccc(Cl)cc1 returned Shiga inhibitor 34, VACV Venus inh -14%, LASV entry inh -21%[46.1 µM], Marburg entry inh 4%[46.1 µM], Vaccinia mCherry -10% and CHX counter 24*.
For O=C(NC1CC(=O)N(c2ccccc2)C1)C(c1ccccc1)c1ccccc1 (configuration not stated) the results were VACV Venus inh -8%[7.34 µM], LASV entry inh -9%[46.1 µM] and Vaccinia mCherry -8%[7.34 µM].
CCOc1nc(-c2ccccc2)ccc1-c1noc(-c2ccc(OC)c(OC)c2)n1 was read as Marburg entry inh 3%.
Screening COc1ccccc1N(CC(=O)Nc1ccc(Br)cc1F)S(=O)(=O)c1cccs1 returned VACV Venus inh -4%, LASV entry inh inconclusive, Marburg entry inh inconclusive and Vaccinia mCherry inactive.
`CCOc1ccc(C(=O)Nc2ccc(Cl)cn2)cc1Cl` gave Shiga inhibitor 106*, VACV Venus inh -3%, LASV entry inh inconclusive, Marburg entry inh -9%, Vaccinia mCherry -11% and CHX counter 38*.
Screening COc1cccc(-c2noc(-c3ccc(Br)o3)n2)c1 returned Shiga inhibitor 109*, VACV Venus inh -3%, Marburg entry inh inconclusive, Vaccinia mCherry -10% and CHX counter 32*.
`COc1ccccc1OCC(=O)N(Cc1nc(-c2ccccc2)no1)C(C)C` gave Shiga inhibitor -13, VACV Venus inh -12%, LASV entry inh 7.9µM*, Marburg entry inh inconclusive, Vaccinia mCherry -9% and CHX counter -6.
`N#CC(C#N)=Cc1cccnc1` gave Shiga inhibitor 4, VACV Venus inh -7%, LASV entry inh 12%, Marburg entry inh 5%[46.1 µM], Vaccinia mCherry -16% and CHX counter -2.
Screening O=C(Cn1nnnc1-c1ccccc1F)Nc1ccc(OC(F)(F)F)cc1 returned VACV Venus inh -13%, LASV entry inh -13%[46.1 µM], Marburg entry inh -2%[46.1 µM] and Vaccinia mCherry -7%.
Screening CCCCCCCc1cc2ccccc2c2c(C(C)=O)c(-c3ccccc3)c(C(=O)OC)n12 returned LASV entry inh inconclusive and Marburg entry inh -16%[14.2 µM].
Screening C[C@@H]1CN([C@@H](C)CO)C(=O)CCCn2nncc2CO[C@@H]1CN(C)S(=O)(=O)c1ccc(C#N)cc1 returned VACV Venus inh -19% and Vaccinia mCherry -4%.
CCOc1ccc(C(=O)NCCCCNC(=O)c2ccc(OCC)cc2)cc1 was read as Shiga inhibitor 7, VACV Venus inh -8%, LASV entry inh 22%, Marburg entry inh 28%, Vaccinia mCherry -14% and CHX counter 7.
`Cc1cc(C)cc(OCC(=O)Nc2c(C)ccc3nsnc23)c1` gave VACV Venus inh -10%, LASV entry inh 8%[46.1 µM], Marburg entry inh 11%[46.1 µM] and Vaccinia mCherry -19%.
`O=C(CSc1nc2ccccc2c2nc(-c3ccccc3)nn12)Nc1ccc(Br)cc1` gave VACV Venus inh 2%, LASV entry inh 22%[46.1 µM] and Vaccinia mCherry -5%.
Screening COc1ccc(C(=O)CCc2ccccc2)cc1 returned Shiga inhibitor 117* and CHX counter 43*.
Screening CCOC(=O)C1CCN(C(=O)CNC(=O)c2nn(-c3ccc(OC)c(Cl)c3)c(=O)c3ccccc23)CC1 returned Shiga inhibitor 35, VACV Venus inh 5%, LASV entry inh inconclusive, Marburg entry inh inconclusive, Vaccinia mCherry -21% and CHX counter 25*.
For Clc1ccc(OCc2nnc3n2N=C(c2ccc4c(c2)OCCO4)CS3)c(Cl)c1 the results were Shiga inhibitor 15, LASV entry inh inconclusive, Marburg entry inh inconclusive and CHX counter 15*.
`Cc1cccc(-n2nnc(C(=O)N3CCc4ccccc4C3)c2N)c1` gave Shiga inhibitor 55*, VACV Venus inh -7%, LASV entry inh 22%, Marburg entry inh 4%, Vaccinia mCherry 4% and CHX counter 29*.
Screening Fc1ccccc1-n1cc(-c2ccccc2)[nH]c1=S returned Shiga inhibitor 36, VACV Venus inh -3%, LASV entry inh 6%, Marburg entry inh 4%, Vaccinia mCherry inactive and CHX counter 29*.
`O=C(N/N=C/C(Br)=C\c1ccccc1)c1ccco1` gave Shiga inhibitor 47*, VACV Venus inh -11%, LASV entry inh 9%[46.1 µM], Marburg entry inh inconclusive, Vaccinia mCherry -12% and CHX counter 46*.
Cc1cccc(/C=N\NC(=O)c2ccc(Cl)cc2)c1O was read as Shiga inhibitor 82*, VACV Venus inh inconclusive, LASV entry inh 11µM*, Marburg entry inh 5.6µM*, Vaccinia mCherry 2.5µM* and CHX counter 62*.
`CCNC(=O)COC(=O)c1ccc(-c2nc3ccccc3s2)s1` gave Shiga inhibitor 99* and CHX counter 34*.
